Consider 66 compounds from PubChem BioAssay AID624354 (Sanford-Burnham Center for Chemical Genomics, 2012).

Out of some 360,000 compounds screened, about 3,800 (1.1%) were called active.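 The calls were made as follows: active = compounds causing at least 50% loss of cell viability in the single-dose screen, relative to plate controls; inactive = the rest.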 The entries come from a sample that favours actives as a whole.

The nature of the experiment: viability loss with TRAIL in NB7+C8 cells, primary screen, TRAIL sensitizer project, cell-based, ATPlite luminescence (AID 624354). As to conditions: at 10 µM, stronger effect = higher value.
For `Cn1c(=NC(=O)c2cnccn2)sc2ccccc21`, the inhibition (viability loss, TRAIL sensitization) was 61.8% (active).
For `COC(=O)c1sc(SC)c(S(=O)(=O)C(C)C)c1N/N=C(\C#N)S(=O)(=O)c1ccccn1`, the inhibition (viability loss, TRAIL sensitization) is -10.6% (inactive).
Consider `CC1CCCCC1NC(=O)CCS(=O)(=O)c1ccc2c(c1)NC(=O)CO2` (stereo unspecified), for which the inhibition (viability loss, TRAIL sensitization) was -18.2% (inactive).
Then `O=C(N/N=C/c1ccccc1O)/C(=C/c1ccccc1)CCO`, with 51.4% (active); and `CN(C)CCNC(=O)c1ccc(Cl)c2cc3ccccc3nc12`, with 56% (active).
Consider `Cc1ccccc1S(=O)(=O)NC(=O)C1(C)CCN1C(=O)C1(c2ccc(Cl)cc2)CC1` (stereo unspecified), for which the inhibition (viability loss, TRAIL sensitization) was -8.57% (inactive).
As to `Brc1ccc(C2CC(c3ccccc3)=Nc3ccccc3N2)cc1` (stereo unspecified), the inhibition (viability loss, TRAIL sensitization) is 24.3% (inactive).
Then `OCCCNC(c1ccccc1)c1ccc(O)cc1` (stereo unspecified), with 20.3% (inactive); and `CCCNc1c(N)c(=O)c1=O`, with -1.54% (inactive); and `CC(=O)Nc1ccc(C(=O)/C=C/c2ccc[nH]2)cc1`, with 1.89% (inactive).
In the case of `CCOc1ccccc1/C=N/Nc1nc2ccccc2o1`, the inhibition (viability loss, TRAIL sensitization) was -8.7% (inactive).
The same measure for `CN(C)CCNC(=O)c1cccc(-c2cnc3c(NC=O)cc(-c4cccc(C(F)(F)F)c4)cn23)c1`: 59.1% (active); for `COc1ccc(-n2nnnc2SCC(=O)NCc2cccs2)cc1`: 1.36% (inactive).
The same measure for `COC(=O)Cc1[nH]n(-c2nc3ccccc3s2)c(=O)c1C(C)=Nc1ccc(OC)cc1`: 61.1% (active).
The same measure for `CCOc1ccc(S(=O)(=O)N2CCC(c3ccccc3)CC2)cc1C(=O)O`: -3.46% (inactive).
With `CNC(=S)N1CCC(NC(=O)C(Cc2ccc(F)cc2)NC(C)=O)CC1` (stereo unspecified), the inhibition (viability loss, TRAIL sensitization) is -1.63% (inactive).
Then `CC(=O)N(Cc1cc(=O)[nH]c2ccccc12)c1ccc(C)cc1C`, with 1.98% (inactive); and `NC(=O)COc1ccc(/C=N/NC(=O)C2CCCN2S(=O)(=O)c2ccc(Cl)cc2)cc1` (stereo unspecified), with -8.47% (inactive).
Then `COc1ccc(-n2cnc3cc(NCc4ccco4)ccc32)cc1`, with 16.5% (inactive); and `Cc1ccc(S(=O)(=O)NCc2cn3ccsc3n2)c(C)c1`, with -5.68% (inactive).
Then `CCOC(=O)C1CCCN(C(=O)c2sc3nc(C)nc(N4CCOCC4)c3c2C)C1` (stereo unspecified), with 15.8% (inactive).
Regarding `COC(=O)[C@]12CCCCC=C1N(Cc1cccc3ccccc13)C(=O)[C@H](CC(=O)N1CCOCC1)C2`, the inhibition (viability loss, TRAIL sensitization) is -17.8% (inactive).
With `Fc1ccc(-c2ccc(CNCc3ccccn3)o2)cc1Cl`, the inhibition (viability loss, TRAIL sensitization) is 4.36% (inactive).
The same measure for `CCN(CC)c1ccc(/C=N/Nc2nc(C)cc(C)n2)c(O)c1`: 51.5% (active); for `Clc1ccc(Nc2ccc3ccccc3n2)cc1`: 22.5% (inactive).
For the compound `Cn1c(NCc2cccnc2)nc2cc(-c3ccc(F)cc3)sc2c1=O`, the inhibition (viability loss, TRAIL sensitization) is 12.2% (inactive).
Turning to `COCCN(C(=O)CCC(=O)Nc1ccccn1)C(C(=O)NCCC(C)C)c1ccc(OC)cc1` (stereo unspecified), the inhibition (viability loss, TRAIL sensitization) was -1.74% (inactive).
`O=C1CSC(c2ccc(Cl)cc2)N1` (stereo unspecified): the inhibition (viability loss, TRAIL sensitization) is 0.721% (inactive).
The same measure for `CCCCCc1c(-c2ccc(OC)c(OC)c2)ncn1CCc1ccccc1OC`: 51.2% (active); for `O=C(Nc1cccc2cccnc12)c1ccc2sc([C@H]3C[C@H](O)[C@@H](CO)O3)nc2c1`: 7.21% (inactive).
Then `O=C(Nc1ccc(NC(=O)c2cccs2)cn1)c1ccco1`, with 63% (active); and `COc1ccc2cc(CCl)c(Cl)nc2c1`, with -1.84% (inactive); and `CN1CCC(CN)(N2CCN(c3ccccc3)CC2)CC1`, with 6.93% (inactive).
Then `COc1ccc(NC(=O)CN2C(=O)COc3ccc(S(=O)(=O)N4CCOCC4)cc32)cc1`, with 4.01% (inactive); and `COc1cc2c(cc1OC)CN(C(=O)c1cc(S(=O)(=O)N3CCCCC3)ccc1Cl)CC2`, with 1.71% (inactive).
In the case of `COCCNC(=O)c1ccccc1-c1nc(-c2ccccc2Cl)no1`, the inhibition (viability loss, TRAIL sensitization) is 4.78% (inactive).
Then `COC(=O)C1=C[C@@H](C(=O)OC)[C@@H]2C3=C(C(=O)[C@]2(C)NC(=O)c2ccccc2)[C@H](C)n2c(=O)n(C)c(=O)n2[C@@H]3C1`, with -3.47% (inactive).
On to `CCC(C)C(NC(=O)C1CCC(=O)N1C(=O)OCc1ccccc1)C(=O)NC(C(=O)N1CCCC1C(N)=O)C(C)CC` (stereo unspecified), for which the inhibition (viability loss, TRAIL sensitization) was 1.84% (inactive).
Then `Clc1ccc(COn2c(-c3ccc(Cl)cc3Cl)nc3ncccc32)cc1`, with 7.77% (inactive); and `COC(=O)c1c(NC(=O)COc2ccc(Cl)cc2Cl)sc2c1CC(C)(C)NC2(C)C`, with 92.1% (active); and `CS(=O)(=O)c1ccc(C(=O)NNC(=O)c2cccs2)cc1`, with -3.16% (inactive).
Consider `O=C(CN1CCN(S(=O)(=O)c2ccc(Cl)s2)CC1)NCc1ccc(Cl)cc1`, for which the inhibition (viability loss, TRAIL sensitization) was 15.3% (inactive).
Then `CC(C)Oc1ccc(/C=C(\NC(=O)/C=C/c2ccco2)C(=O)NCCc2nc3ccccc3[nH]2)cc1`, with -11.3% (inactive); and `CN1CCC(OC(=O)COc2ccc(Cl)cc2Cl)CC1`, with -7.75% (inactive).
The same measure for `Cc1cccc(NC(=O)c2nc(S(=O)(=O)Cc3ccccc3)ncc2Cl)c1`: 86.5% (active).
As for `COCOc1cccc(CN2CCC(C)(Oc3ccc(SC)cc3)C2)c1` (stereo unspecified), the inhibition (viability loss, TRAIL sensitization) was 10.9% (inactive).
The same measure for `COc1ccc(COC[C@H](CC(C)C)N2CCN(C(=O)c3cccc(C(F)(F)F)c3)CCC2=O)cc1`: -6.73% (inactive); for `COc1cccc2c1C(=O)c1c(O)c3c(c(O)c1C2=O)CC(O)(C(C)=NNC(=O)c1ccc(Cl)c(Cl)c1)CC3OC1CC(N)C(O)C(C)O1` (stereo unspecified): 55.5% (active); for `Cc1cccc(N2Cc3ccccc3C2=NC(=O)c2ccc(Cl)nc2)c1`: 4.62% (inactive).
Turning to `COc1ccc(C(=O)NC(Cc2ccc(OC(=O)c3ccc(OC)cc3)cc2)C(=O)O)cc1` (stereo unspecified), the inhibition (viability loss, TRAIL sensitization) is 7.3% (inactive).
The same measure for `COc1cccc(/C=N\NC(=O)C2=NNC(=O)C2C)c1O` (stereo unspecified): 61.6% (active).
With `CCOC(=O)C1=C(O)/C(=C/c2cc(C)n(-c3ccccc3)c2C)N=C1C`, the inhibition (viability loss, TRAIL sensitization) is -20.2% (inactive).
The same measure for `CCn1cc(CNC(=O)c2cc([N+](=O)[O-])c(C)c([N+](=O)[O-])c2)cn1`: 24.5% (inactive); for `CC(=O)Nc1cccc(C(=O)OCC(=O)c2ccc3c(c2)OCO3)c1`: 61.4% (active).
The same measure for `O=C1c2ccccc2C(c2nc3ccccc3[nH]2)N1c1ccccc1` (stereo unspecified): -17.6% (inactive); for `CC(CC(=O)N1CCN(c2ccccc2)CC1)S(=O)(=O)c1ccc2c(c1)NC(=O)CS2` (stereo unspecified): 23.3% (inactive); for `COc1ccc(C(O)c2nc(-c3ccc4c(c3)OCO4)cs2)cc1` (stereo unspecified): -6.82% (inactive).
Then `Cc1ccccc1N(C(=O)CNC(=O)c1cccs1)C(C(=O)NC1CCCC1)c1ccncc1` (stereo unspecified), with 34.8% (inactive); and `O=C(NCc1ccccn1)[C@@H]1CCCN1C(=O)[C@@H]1CCCN1C(=O)c1ccccc1`, with -14% (inactive).
In the case of `O=C(/C=C/Nc1ccc(S(=O)(=O)Nc2cnc3ccccc3n2)cc1)c1cccnc1`, the inhibition (viability loss, TRAIL sensitization) is -7.32% (inactive).
The same measure for `CC1(C(=O)NCc2ccco2)Cc2c(-c3ccc4c(c3)OCO4)ccnc2O1` (stereo unspecified): 14.9% (inactive); for `Cn1c(=NC(=O)c2ccco2)sc2cccc(F)c21`: 47.7% (inactive); for `CC(C)OC(=O)c1ccc(NCc2cc(O)ccc2O)cc1Cl`: 78.8% (active).
The same measure for `Cc1ccc(C)c(NC(=O)CSc2nc3c(oc4ccccc43)c(=O)n2-c2ccccc2)c1`: -5.26% (inactive); for `CCOc1ccc2cc(C#N)c(SCC(=O)OC)nc2c1`: 51.7% (active); for `O=C1OCCN1C(=O)[C@H]1[C@H](c2ccc(Cl)cc2)C(c2cccc(Cl)c2)=NN1c1ccc(Br)cc1`: -0.36% (inactive).
